From the supplement of paper PMC6411743
± gives the standard deviation of the averaged measurements. The full data set covers some 6,200 targets. This sample favours those with the largest changes.

Compound: Nc1ncnc2c1ncn2[C@@H]1O[C@H](COP(=O)(O)OP(=O)(O)NP(=O)(O)O)[C@@H](O)[C@H]1O [adenylyl imidodiphosphate]
Assay: NP40-soluble protein abundance relative to vehicle (solubility fold change) (ratio); higher = more soluble protein in presence of AMP-PNP
Outline: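 Eight concentrations, 0.1 to 10 mM, were tested on Jurkat crude lysate for 10 min at room temperature and then 3 min at 37 °C, in three independent experiments. The lysate was solubilised with 0.8% NP40 and benzonase, ultracentrifuged, and the supernatant TMT-labelled for LC-MS/MS. Each value is the fold change against the detergent-processed vehicle in its own replicate, from vsn-normalised intensities.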

UniProt O43148, sequence (O43148 whole entry): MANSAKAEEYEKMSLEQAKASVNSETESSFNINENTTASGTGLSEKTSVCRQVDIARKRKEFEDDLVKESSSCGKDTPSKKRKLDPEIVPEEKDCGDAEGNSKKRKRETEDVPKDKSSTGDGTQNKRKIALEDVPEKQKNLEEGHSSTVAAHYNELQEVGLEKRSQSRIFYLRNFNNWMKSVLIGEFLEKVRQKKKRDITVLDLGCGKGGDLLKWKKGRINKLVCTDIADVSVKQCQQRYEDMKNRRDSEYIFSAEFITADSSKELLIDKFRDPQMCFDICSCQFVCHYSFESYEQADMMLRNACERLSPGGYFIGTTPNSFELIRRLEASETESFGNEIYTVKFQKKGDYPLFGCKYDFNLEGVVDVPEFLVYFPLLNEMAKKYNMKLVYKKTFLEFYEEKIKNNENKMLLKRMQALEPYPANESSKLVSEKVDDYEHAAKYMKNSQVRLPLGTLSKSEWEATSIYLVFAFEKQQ
UniProt A3KMH1, sequence (A3KMH1 whole entry): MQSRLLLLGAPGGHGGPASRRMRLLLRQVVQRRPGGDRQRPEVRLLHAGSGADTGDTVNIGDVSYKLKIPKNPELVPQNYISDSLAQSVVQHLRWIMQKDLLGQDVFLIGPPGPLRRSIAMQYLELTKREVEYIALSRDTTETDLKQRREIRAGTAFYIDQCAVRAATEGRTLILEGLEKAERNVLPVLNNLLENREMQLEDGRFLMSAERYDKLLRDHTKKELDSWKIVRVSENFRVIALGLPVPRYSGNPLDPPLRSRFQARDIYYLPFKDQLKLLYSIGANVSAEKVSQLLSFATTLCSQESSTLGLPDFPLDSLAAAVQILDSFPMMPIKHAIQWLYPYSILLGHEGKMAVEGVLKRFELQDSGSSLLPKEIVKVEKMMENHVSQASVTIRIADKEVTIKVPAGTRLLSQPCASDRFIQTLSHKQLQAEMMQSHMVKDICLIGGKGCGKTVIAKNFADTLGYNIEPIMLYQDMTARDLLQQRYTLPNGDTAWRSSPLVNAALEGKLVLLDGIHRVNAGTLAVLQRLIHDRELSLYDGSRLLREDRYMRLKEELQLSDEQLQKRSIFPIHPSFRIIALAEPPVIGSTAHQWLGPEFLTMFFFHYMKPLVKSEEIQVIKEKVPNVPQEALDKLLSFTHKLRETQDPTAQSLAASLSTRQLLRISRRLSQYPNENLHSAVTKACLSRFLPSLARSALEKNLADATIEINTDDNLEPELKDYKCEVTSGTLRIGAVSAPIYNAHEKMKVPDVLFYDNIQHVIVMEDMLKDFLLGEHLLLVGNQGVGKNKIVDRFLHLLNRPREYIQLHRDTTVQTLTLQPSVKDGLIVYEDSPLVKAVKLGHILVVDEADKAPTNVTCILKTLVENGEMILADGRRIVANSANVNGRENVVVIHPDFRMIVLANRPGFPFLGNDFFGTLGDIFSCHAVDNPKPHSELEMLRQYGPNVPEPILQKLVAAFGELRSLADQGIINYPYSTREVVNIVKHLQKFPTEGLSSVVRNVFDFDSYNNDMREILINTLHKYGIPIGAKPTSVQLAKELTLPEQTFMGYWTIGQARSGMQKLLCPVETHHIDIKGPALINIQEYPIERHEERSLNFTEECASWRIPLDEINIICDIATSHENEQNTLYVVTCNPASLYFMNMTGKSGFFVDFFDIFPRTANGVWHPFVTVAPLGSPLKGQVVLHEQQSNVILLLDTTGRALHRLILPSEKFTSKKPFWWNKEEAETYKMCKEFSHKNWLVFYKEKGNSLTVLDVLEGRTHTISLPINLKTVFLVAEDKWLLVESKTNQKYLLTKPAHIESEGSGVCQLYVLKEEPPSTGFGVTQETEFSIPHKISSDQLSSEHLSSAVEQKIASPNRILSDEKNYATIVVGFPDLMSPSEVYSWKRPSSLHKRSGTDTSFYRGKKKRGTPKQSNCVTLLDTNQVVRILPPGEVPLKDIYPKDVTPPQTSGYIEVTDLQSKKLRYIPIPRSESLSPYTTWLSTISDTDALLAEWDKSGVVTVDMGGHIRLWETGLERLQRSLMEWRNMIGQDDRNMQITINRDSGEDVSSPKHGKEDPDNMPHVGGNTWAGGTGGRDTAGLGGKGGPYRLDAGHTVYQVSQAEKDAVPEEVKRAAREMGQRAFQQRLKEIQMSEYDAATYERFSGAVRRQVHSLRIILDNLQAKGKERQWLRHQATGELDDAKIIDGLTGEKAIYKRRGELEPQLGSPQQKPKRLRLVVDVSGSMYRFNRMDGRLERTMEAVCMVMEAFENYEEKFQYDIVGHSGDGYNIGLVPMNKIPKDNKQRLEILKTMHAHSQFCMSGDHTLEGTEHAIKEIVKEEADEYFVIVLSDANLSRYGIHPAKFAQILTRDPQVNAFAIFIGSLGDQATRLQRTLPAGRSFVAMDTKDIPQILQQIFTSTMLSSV
UniProt O14735, sequence (O14735 whole entry): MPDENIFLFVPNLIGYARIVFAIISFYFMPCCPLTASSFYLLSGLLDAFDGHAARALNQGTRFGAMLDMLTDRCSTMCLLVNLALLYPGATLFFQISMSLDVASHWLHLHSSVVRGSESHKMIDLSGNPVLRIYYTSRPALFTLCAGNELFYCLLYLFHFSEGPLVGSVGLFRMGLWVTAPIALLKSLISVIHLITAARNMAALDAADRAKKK
UniProt P24864, sequence (P24864 whole entry, one chain of several): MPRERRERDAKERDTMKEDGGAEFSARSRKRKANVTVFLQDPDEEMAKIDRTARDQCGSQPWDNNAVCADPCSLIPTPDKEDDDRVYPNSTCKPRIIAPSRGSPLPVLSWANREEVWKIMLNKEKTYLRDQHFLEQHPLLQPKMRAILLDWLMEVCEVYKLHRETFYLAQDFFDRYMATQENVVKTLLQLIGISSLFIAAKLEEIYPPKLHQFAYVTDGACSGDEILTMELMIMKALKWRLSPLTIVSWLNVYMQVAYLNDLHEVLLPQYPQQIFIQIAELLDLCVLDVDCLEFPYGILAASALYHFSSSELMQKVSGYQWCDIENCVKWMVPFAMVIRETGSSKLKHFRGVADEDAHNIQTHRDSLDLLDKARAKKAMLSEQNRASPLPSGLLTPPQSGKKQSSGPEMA
UniProt Q2TAA2, sequence (Q2TAA2 whole entry, one chain of several): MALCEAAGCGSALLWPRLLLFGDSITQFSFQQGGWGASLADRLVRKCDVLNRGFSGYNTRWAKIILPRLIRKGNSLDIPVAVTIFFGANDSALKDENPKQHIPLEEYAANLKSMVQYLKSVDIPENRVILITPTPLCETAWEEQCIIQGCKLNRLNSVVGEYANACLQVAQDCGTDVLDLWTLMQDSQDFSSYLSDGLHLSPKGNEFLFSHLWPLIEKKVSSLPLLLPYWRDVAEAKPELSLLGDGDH
UniProt Q96K21, sequence (Q96K21 whole entry, one chain of several): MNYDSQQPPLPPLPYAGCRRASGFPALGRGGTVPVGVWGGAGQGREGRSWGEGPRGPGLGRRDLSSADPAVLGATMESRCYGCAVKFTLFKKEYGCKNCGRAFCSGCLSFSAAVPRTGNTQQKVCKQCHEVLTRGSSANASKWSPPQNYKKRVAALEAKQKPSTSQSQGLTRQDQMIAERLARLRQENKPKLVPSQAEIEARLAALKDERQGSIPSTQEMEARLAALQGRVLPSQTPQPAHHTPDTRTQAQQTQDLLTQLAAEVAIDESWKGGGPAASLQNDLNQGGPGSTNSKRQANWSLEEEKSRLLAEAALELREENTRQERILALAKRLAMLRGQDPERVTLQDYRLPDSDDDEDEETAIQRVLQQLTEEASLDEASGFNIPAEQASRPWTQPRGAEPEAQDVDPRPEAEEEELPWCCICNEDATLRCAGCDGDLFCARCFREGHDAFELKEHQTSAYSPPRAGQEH
UniProt Q8WTS6, sequence (Q8WTS6 whole entry, one chain of several): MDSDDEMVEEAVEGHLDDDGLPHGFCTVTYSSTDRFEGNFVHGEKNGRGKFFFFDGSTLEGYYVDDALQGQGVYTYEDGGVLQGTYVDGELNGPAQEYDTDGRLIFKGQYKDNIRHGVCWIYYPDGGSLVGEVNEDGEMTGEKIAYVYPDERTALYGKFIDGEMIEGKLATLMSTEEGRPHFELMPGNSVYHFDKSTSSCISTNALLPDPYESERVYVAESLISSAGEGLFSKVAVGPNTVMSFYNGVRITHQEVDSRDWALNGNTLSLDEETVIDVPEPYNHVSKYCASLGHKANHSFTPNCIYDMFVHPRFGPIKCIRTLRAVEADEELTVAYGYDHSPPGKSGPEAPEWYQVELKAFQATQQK
UniProt O95772, sequence (O95772 whole entry, one chain of several): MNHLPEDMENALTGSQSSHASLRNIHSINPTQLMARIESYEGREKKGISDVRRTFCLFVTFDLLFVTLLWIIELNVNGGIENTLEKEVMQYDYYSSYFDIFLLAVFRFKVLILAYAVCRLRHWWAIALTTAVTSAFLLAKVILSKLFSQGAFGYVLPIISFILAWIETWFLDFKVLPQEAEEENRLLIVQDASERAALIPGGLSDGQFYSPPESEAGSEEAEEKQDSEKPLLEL
UniProt Q96ME7, sequence (Q96ME7 whole entry, one chain of several): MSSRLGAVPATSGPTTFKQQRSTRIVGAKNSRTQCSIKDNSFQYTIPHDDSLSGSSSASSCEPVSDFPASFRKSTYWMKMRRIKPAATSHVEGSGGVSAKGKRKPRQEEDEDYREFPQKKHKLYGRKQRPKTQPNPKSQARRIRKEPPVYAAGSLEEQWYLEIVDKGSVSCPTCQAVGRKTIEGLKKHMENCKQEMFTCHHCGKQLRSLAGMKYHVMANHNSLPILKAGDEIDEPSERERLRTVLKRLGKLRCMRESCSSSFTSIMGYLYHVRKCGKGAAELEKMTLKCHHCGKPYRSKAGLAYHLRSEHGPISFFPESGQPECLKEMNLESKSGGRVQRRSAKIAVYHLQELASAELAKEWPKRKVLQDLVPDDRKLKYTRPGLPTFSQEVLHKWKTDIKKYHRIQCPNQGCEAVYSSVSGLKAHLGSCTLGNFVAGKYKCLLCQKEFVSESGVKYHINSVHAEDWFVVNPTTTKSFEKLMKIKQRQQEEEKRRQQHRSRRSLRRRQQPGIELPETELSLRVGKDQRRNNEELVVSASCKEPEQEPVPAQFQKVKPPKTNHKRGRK
UniProt O96015, sequence (O96015 whole entry, one chain of several): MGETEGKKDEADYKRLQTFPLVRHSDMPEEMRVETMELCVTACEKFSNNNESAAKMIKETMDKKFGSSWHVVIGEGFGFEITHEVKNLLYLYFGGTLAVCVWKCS

Target	NP40-soluble protein abundance (concentration: 1mM)	NP40-soluble protein abundance (concentration: 2mM)	NP40-soluble protein abundance (concentration: 4mM)	NP40-soluble protein abundance (concentration: 6mM)	NP40-soluble protein abundance (concentration: 8mM)	NP40-soluble protein abundance (concentration: 10mM)
A0A0A0MQS0|A8MW92|F8W9L8|A8MW92-4 (UniProt A8MW92)	0.995 ± 0.044	1.11 ± 0.088	1.1 ± 0.041	1.15 ± 0.036	1.17 ± 0.081	1.26 ± 0.019
I3VM54|Q9Y2K7 (UniProt Q9Y2K7)	1.02 ± 0.016	1.08 ± 0.045	1.17 ± 0.037	1.26 ± 0.12	1.31 ± 0.11	1.43 ± 0.17
H7BXF5|Q9H0E3-3 (UniProt Q9H0E3)	1.05 ± 0.041	1.09 ± 0.035	1.02 ± 0.03	1.03 ± 0.039	0.993 ± 0.016	1.05 ± 0.057
UniProt O15400|O15400-2	1.01 ± 0.059	1.04 ± 0.1	0.993 ± 0.06	0.992 ± 0.035	0.976 ± 0.039	0.957 ± 0.038
C9J2U0|I3L413|P24864|P24864-2|P24864-3 (UniProt P24864)	0.913 ± 0.0092	0.822 ± 0.076	0.935 ± 0.011	0.936 ± 0.032	0.9933 ± 0.0062	0.953 ± 0.07
C5orf51 (UniProt A6NDU8)	1.04 ± 0.014	1.03 ± 0.025	1.01 ± 0.025	0.9735 ± 0.0065	0.953 ± 0.017	0.95 ± 0.05
UniProt O75037|O75037-2	1.03 ± 0.042	1.06 ± 0.018	1.04 ± 0.05	1.01 ± 0.04	1 ± 0.032	1.04 ± 0.052
UniProt O43148|O43148-2	0.996 ± 0.013	1.01 ± 0.011	0.992 ± 0.017	0.992 ± 0.027	0.985 ± 0.029	1 ± 0.033
UniProt A2RU67	0.9918 ± 0.004	1.03 ± 0.031	1.02 ± 0.021	1 ± 0.019	1 ± 0.017	1.03 ± 0.016
H3BRF9|Q96K21|Q96K21-3 (UniProt Q96K21)	0.998 ± 0.015	1.03 ± 0.05	1.02 ± 0.049	0.979 ± 0.02	0.959 ± 0.028	0.997 ± 0.044
CDIPT (UniProt O14735)	0.928 ± 0.062	0.896 ± 0.042	1 ± 0.019	1.01 ± 0.088	1.03 ± 0.073	0.974 ± 0.039
J3QTA2|Q99933|Q99933-3|Q99933-4 (UniProt Q99933)	1.01 ± 0.028	1.029 ± 0.0083	0.992 ± 0.012	0.99 ± 0.03	0.965 ± 0.038	0.993 ± 0.021
A0A0A0MTL5|Q13309|Q13309-2 (UniProt Q13309)	0.986 ± 0.041	0.965 ± 0.037	0.976 ± 0.029	0.932 ± 0.053	0.923 ± 0.036	0.91 ± 0.014
H0YIV9|O43716 (UniProt O43716+H0YIV9)	0.973 ± 0.038	1.02 ± 0.038	1.01 ± 0.03	0.988 ± 0.012	0.977 ± 0.015	0.962 ± 0.013
E5RFJ1|Q96MF7 (UniProt Q96MF7)	1.01 ± 0.028	1.03 ± 0.06	1.02 ± 0.035	0.957 ± 0.033	0.989 ± 0.022	0.9706 ± 0.0092
G3V5N8|Q9HBF4|Q9HBF4-3 (UniProt Q9HBF4)	0.991 ± 0.012	0.986 ± 0.035	0.987 ± 0.054	0.96 ± 0.021	0.968 ± 0.0098	0.938 ± 0.047
J3QRS9|O43670|O43670-2|O43670-4|X6R4W8 (UniProt O43670)	1.09 ± 0.073	1.09 ± 0.087	1.15 ± 0.074	1.25 ± 0.065	1.29 ± 0.062	1.34 ± 0.1
UniProt A3KMH1|A3KMH1-3	0.93 ± 0.024	0.858 ± 0.098	0.933 ± 0.025	0.874 ± 0.035	0.879 ± 0.017	0.8557 ± 0.0057
H0YLF3|P61769 (UniProt P61769)	0.99 ± 0.055	0.977 ± 0.084	0.923 ± 0.1	0.879 ± 0.15	0.971 ± 0.035	0.917 ± 0.076
B4E0Y9|Q8NBY1|Q9P289 (UniProt Q9P289)	0.999 ± 0.019	1.03 ± 0.059	1.01 ± 0.034	1.05 ± 0.036	1.01 ± 0.045	1.06 ± 0.039
H7C5G1|Q2TAA2 (UniProt Q2TAA2)	0.995 ± 0.037	0.975 ± 0.015	0.98 ± 0.028	0.972 ± 0.016	0.965 ± 0.022	0.981 ± 0.028
A0A0B4J220 (UniProt E9PRG8)	1.14 ± 0.051	1.15 ± 0.057	1.2 ± 0.045	1.26 ± 0.1	1.4 ± 0.053	1.39 ± 0.046
G3XAG1|Q96ME7|Q96ME7-3 (UniProt Q96ME7)	1.04 ± 0.064	1.03 ± 0.1	1.17 ± 0.086	1.39 ± 0.083	1.52 ± 0.039	1.64 ± 0.1
F8VUY8|Q96QD8 (UniProt Q96QD8)	1 ± 0.015	1.07 ± 0.091	1 ± 0.022	0.967 ± 0.022	0.988 ± 0.014	0.989 ± 0.02
C9JKL2|O95772|O95772-2|C9J3F5|C9JJ39|C9JPX5 (UniProt O95772)	1.02 ± 0.019	1.04 ± 0.036	1.01 ± 0.016	0.989 ± 0.028	0.989 ± 0.019	1 ± 0.034
C9JYN0|Q16563-2|Q16563 (UniProt Q16563)	1.01 ± 0.015	1.06 ± 0.12	1.05 ± 0.042	1.12 ± 0.12	1.12 ± 0.057	1.14 ± 0.17
B5MCS2|Q8WTS6 (UniProt Q8WTS6)	0.93 ± 0.076	0.946 ± 0.039	0.946 ± 0.043	0.954 ± 0.032	0.957 ± 0.022	0.936 ± 0.042
K7EK07|P84243 (UniProt P84243+K7EK07)	0.97 ± 0.11	1.01 ± 0.094	1.01 ± 0.084	1.08 ± 0.13	1.09 ± 0.15	1.16 ± 0.1
A0A0G2JNU3|A6H8Y1|A6H8Y1-6|A6H8Y1-7 (UniProt A6H8Y1)	1.05 ± 0.041	1.087 ± 0.0063	1.12 ± 0.056	1.17 ± 0.067	1.12 ± 0.07	1.22 ± 0.046
B0QXZ5|O96015 (UniProt O96015)	1 ± 0.02	1.01 ± 0.047	0.983 ± 0.018	0.998 ± 0.021	0.996 ± 0.019	0.9826 ± 0.0082
